In paper PMC5540273 (PLoS ONE, 2017):

How the values were obtained:
Details in all cases: concentration: 1 μM, replicates: in singlicate; n = 1
[1] = tested on: SRMS
[2] = tested on: SRPK1
[3] = tested on: SRPK2
[4] = tested on: SRPK3
[5] = tested on: STK16
[6] = tested on: STK33
[7] = tested on: STK35
[8] = tested on: STK36
[9] = tested on: STK39
[10] = tested on: SYK
[11] = tested on: SgK110
[12] = tested on: T1, TAK1
T1 construct: gene MAP3K7

[13] = tested on: TAOK1
[14] = tested on: TAOK2
[15] = tested on: TAOK3
[16] = tested on: TBK1
[17] = tested on: TEC
[18] = tested on: TESK1
[19] = tested on: TGFBR1
[20] = tested on: TGFBR2
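Note: KINOMEscan kinase panel screen.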

| Compound | %Inh [1] | %Inh [2] | %Inh [3] | %Inh [4] | %Inh [5] | %Inh [6] | %Inh [7] | %Inh [8] | %Inh [9] | %Inh [10] | %Inh [11] | %Inh [12] | %Inh [13] | %Inh [14] | %Inh [15] | %Inh [16] | %Inh [17] | %Inh [18] | %Inh [19] | %Inh [20] |
| --- | --- | --- | --- | --- | --- | --- | --- | --- | --- | --- | --- | --- | --- | --- | --- | --- | --- | --- | --- | --- |
| CCc1nc(-c2cccc(N(C)S(=O)(=O)c3ccccc3)c2)c(-c2ccnc(Nc3ccc(N4CCN(C(C)=O)CC4)nc3)n2)s1 [GSK1645895] | 19% | 19% | 0% | 0% | 41% | 0% | 0% | 99.4% | 0% | 0% | 0% | 0% | 0% | 0% | 2% | 27% | 7% | 0% | 17% | 0% |
| COC(=O)c1c(-c2ccccc2)c2cc(Cl)ccc2c(=O)n1Cc1ccc(S(C)(=O)=O)cc1 | 0% | 10% | 6% | 0% | 0% | 0% | 15% | 15% | 0% | 3% | 46% | 17% | 0% | 0% | 0% | 20% | 0% | 0% | 7% | 5% |
| Cc1cc(N2CCC(NS(=O)(=O)c3ccc(F)cc3)CC2)nc(Nc2cccc(C#N)c2)n1.O=C(O)C(F)(F)F [GSK1653537] | 0% | 15% | 0% | 18% | 0% | 0% | 0% | 0% | 1% | 19% | 6% | 0% | 0% | 0% | 0% | 1% | 0% | 9% | 0% | 11% |
| Cn1cc(-c2ccc3c(c2)CCN3C(=O)Cc2cccc(C(F)(F)F)c2)c2c(N)ncnc21 [GSK2606414] | 0% | 24% | 0% | 100% | 11% | 0% | 0% | 0% | 1% | 0% | 0% | 0% | 4% | 0% | 3% | 9% | 1% | 5% | 0% | 9% |
| COc1cc2ncnc(Nc3ccc(OCc4ccccc4Br)c(Cl)c3)c2cc1OC.Cl [GI261590] | 0% | 0% | 32% | 5% | 6% | 0% | 18% | 0% | 7% | 33% | 0% | 0% | 0% | 0% | 0% | 10% | 21% | 33% | 27% | 0% |
| N#Cc1ccc(Oc2ccc(Nc3ncnc4cc[nH]c34)cc2Cl)cc1 | 0% | 0% | 0% | 0% | 36% | 27% | 27% | 10% | 15% | 13% | 0% | 7% | 0% | 0% | 0% | 24% | 0% | 5% | 1% | 5% |
| OCCOCCn1ccc2ncnc(Nc3ccc(Oc4cccc(Cl)c4)c(Cl)c3)c21 | 0% | 0% | 0% | 0% | 0% | 0% | 0% | 0% | 0% | 26% | 0% | 0% | 0% | 0% | 0% | 7% | 0% | 0% | 7% | 0% |
| CC(C)(C)OC(=O)NC1CCCN(c2cc(-c3ccc4c(N)n[nH]c4c3)nc(N)n2)C1 (stereo not drawn) [GSK2286096] | 0% | 15% | 0% | 0% | 19% | 53% | 0% | 0% | 0% | 0% | 0% | 0% | 0% | 0% | 0% | 74% | 5% | 0% | 0% | 0% |
| Cc1ccc(O)cc1Nc1cc(C(F)(F)F)nc2ccc(-c3ccncc3)cc12 [GW630823] | 0% | 7% | 0% | 0% | 28% | 24% | 0% | 0% | 0% | 8% | 0% | 0% | 0% | 5% | 0% | 5% | 92.1% | 6% | 5% | 0% |
| NC(=O)c1sc(-n2cnc3ccccc32)cc1OCc1ccccc1F [GSK1024306] | 0% | 50% | 0% | 16% | 0% | 0% | 0% | 0% | 4% | 7% | 0% | 0% | 0% | 0% | 0% | 0% | 22% | 24% | 5% | 0% |
| CCn1c(-c2ccncc2)nc2cnccc21 [SB-735216] | 16% | 0% | 24% | 50% | 0% | 0% | 0% | 19% | 6% | 15% | 0% | 20% | 15% | 13% | 18% | 17% | 7% | 24% | 0% | 0% |
| CCc1nc(-c2cccc(C)c2)c(-c2ccnc(NC(=O)c3ccccc3)c2)s1 | 0% | 0% | 0% | 0% | 6% | 12% | 0% |  | 0% | 0% | 18% | 35% | 0% | 0% | 0% | 10% | 18% | 0% | 32% | 0% |
| CCC(CC)(CC)n1cnc2c(N)ncnc21 [SKF-97620] | 22% | 14% | 20% | 22% | 2% | 0% | 0% | 4% | 0% | 11% | 8% | 6% | 48% | 2% | 22% | 15% | 35% | 0% | 52% | 0% |
| Nc1nc(-c2ccccn2)c(-c2ccnc3ccccc23)s1 [GW548057] | 0% | 0% | 58% | 0% | 19% | 1% | 0% | 0% | 7% | 2% | 0% | 20% | 0% | 0% | 0% | 12% | 8% | 0% |  | 50% |
| COc1ccc(NC(=O)c2ccc(-c3cc(-c4nnc(C)o4)ccc3C)cc2)cc1 [GW595885] | 0% | 0% | 0% | 8% | 7% | 0% | 0% | 0% | 21% | 27% | 13% | 0% | 0% | 0% | 0% | 0% | 2% | 24% | 6% | 0% |
| COc1ccc(NC(=O)Nc2ccc(C)c(-c3ccc(C(=O)Nc4ccncc4)cc3)c2)cc1 [GSK1398475] | 0% | 0% | 0% | 0% | 0% | 0% | 0% | 0% | 0% | 0% | 0% | 0% | 0% | 0% | 0% | 6% | 3% | 19% | 3% | 0% |
